Compound activity deposited in PubChem by several laboratories.
Shown are actives, neighbours in structure and some others; about 0.69% of the full set was active somewhere.
Phagocyt inh: inhibitors of macrophage phagocytosis; J774A.1 macrophage IgG-bead phagocytosis, imaging; inhibition, % at 5 µM; 0.07% of 110,000 active;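 active means inhibition above the mean of the plate negative controls plus 5 SD, cut at about 13% in these data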;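 further: phagocytic index as fraction of beads internalized from green versus red external bead signal; plate controls were DMSO negative control for no effect and cytochalasin-D positive control for full effect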
MRP reversal: MRP-mediated drug resistance reversal. H69AR cells + 2 uM doxorubicin, CellTiter-Glo, 72 h. differential viability (reversal), % at 10 µM. 0.04% of 85,000 active;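 active means viability drop by adding the cancer drug above about 55%, with treated viability meeting a 40% cutoff, limit read from the data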;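 further: viability without doxorubicin minus viability with 2 µM doxorubicin for each compound; larger differential means the compound sensitizes cells more to doxorubicin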
MRP1 act: activators of MRP-1; AID 799; H69AR cells + doxorubicin, viability rescue, CellTiter-Glo; 0.61% of 140,000 active; viability increase, % at 10 µM;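 active means viability gain under doxorubicin at or above a set limit, the compound median plus 3 SD, cut at about 4.7% in these data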;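 further: MRP-1 overexpressing cells given doxorubicin 25 µM after compound pretreatment; 18-22 h compound pretreatment then 72 h with doxorubicin before readout; 0% = doxorubicin-only wells and 100% = vehicle-treated cells without doxorubicin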
The depositor's hits bear a star; [ ] = remark or other dose.

Screening COC(=O)c1cc2ccsc2n1Cc1ccccc1F returned Phagocyt inh -4.0 and MRP1 act -2.9.
CCOC(=O)N1CCN(CC(O)COCc2cc(OC)c(OC)c(OC)c2)CC1 (centres undefined) was read as Phagocyt inh -0.7 and MRP1 act -2.3.
Screening C=CCn1c(COc2ccc(Cl)cc2)nnc1SCC(=O)N/N=C/c1cccc(O)c1 returned MRP1 act 2.9.
COc1ccc(OC)c(-c2cc(C(=O)Nc3c(C)nn(Cc4ccccc4C)c3C)no2)c1 was read as Phagocyt inh -0.6, MRP reversal 2.1 and MRP1 act 9.3*.
For Cc1ccccc1Cn1nc(C)c(NC(=O)c2cc(-c3cccs3)on2)c1C the results were Phagocyt inh -1.7 and MRP1 act 0.9.
For N#C/C(=N\Nc1ccc(Cl)cc1)C(=N)N1CCCCC1 the results were Phagocyt inh 1.6, MRP reversal 3.4 and MRP1 act 0.3.
Cc1cc(C)n(-c2nc3ccccc3nc2Nc2ccc3c(c2)OCO3)n1 was read as MRP reversal 10.2 and MRP1 act 4.2.
For O=C(C1=NN[C@@H]2C(=O)N(c3ccccc3C(F)(F)F)C(=O)[C@H]12)c1ccc2ccccc2n1 the results were Phagocyt inh -10.2 and MRP1 act -0.7.
`O=C(Oc1ccccc1C(=O)Nc1ccccc1)c1ccccc1Br` gave Phagocyt inh 0.4 and MRP1 act -1.6.
C=CCn1c(COc2ccc(Cl)cc2)nnc1SCC(=O)N1CC(=O)Nc2ccccc21 was read as Phagocyt inh -0.8, MRP reversal 16.5 and MRP1 act 4.7*.
For CCC(Sc1nc(-c2ccccc2)c(C#N)c(=O)[nH]1)C(=O)Nc1nnc(C)s1 (centres undefined) the results were Phagocyt inh 2.4 and MRP1 act 6.4*.
For Cc1ccc(C2CC(=O)c3cnn(-c4nc(C)cc(C)n4)c3C2)cc1 (centres undefined) the results were Phagocyt inh -5.7 and MRP1 act -0.3.
For C=CCSc1nc(C)cc(/C=C\c2ccccc2)c1C#N the results were MRP1 act 0.7.
`COc1ccc(-c2cnnc(N/N=C/c3ccc(OC)c(OC)c3)n2)cc1` gave Phagocyt inh -6.9 and MRP1 act -5.1.
Cc1cc(NC(=O)CSc2nc(-c3ccccc3)c(C#N)c(=O)[nH]2)no1 was read as Phagocyt inh -0.4, MRP reversal 3.9 and MRP1 act 9.1*.
CCNC(=S)NNC(=O)CCn1cc(C)cn1 was read as Phagocyt inh 0.6 and MRP1 act -0.2.
`O=C(Nc1nnc(SCC(=O)N2CCOCC2)s1)c1ccccc1Cl` gave Phagocyt inh 36.8*[artifact] and MRP1 act -2.7.
`N#Cc1c(-c2cccs2)nc(SCC(=O)c2cccs2)[nH]c1=O` gave MRP1 act 5.6*.
Screening CN(C)S(=O)(=O)c1cccc(NC(=O)CN2C(=O)C3C4C=CC(C4)C3C2=O)c1 (centres undefined) returned Phagocyt inh -1.4 and MRP1 act -0.8.
Cc1cccc(N2C(=O)CC(NNc3nc4ccccc4s3)C2=O)c1 (centres undefined) was read as Phagocyt inh 1.3 and MRP1 act 4.7*.
Screening Cn1c(N2CCCC2)nc2c1c(=O)n(Cc1ccc(Cl)cc1)c(=O)n2C returned Phagocyt inh -0.4, MRP reversal 8.7 and MRP1 act -0.2.
Screening Cc1c(NC(=O)OCCNC(=O)COc2c(Cl)cccc2Cl)sc(=S)n1C returned MRP1 act -1.8.
CC(/C=N\NC(=O)CN1CCN(S(=O)(=O)c2ccc(C)cc2)CC1)=C\c1ccccc1 was read as Phagocyt inh -13.5 and MRP1 act 5.8*.
`Cc1nc(NC(=O)CSc2nc3cccnc3n2C2CCCCC2)sc1C` gave Phagocyt inh -0.9, MRP reversal -4.2 and MRP1 act -2.1.
O=C(c1cc(N2C(=O)C3C4CCC(C4)C3C2=O)ccc1Cl)N1CCN(c2ccccc2F)CC1 (centres undefined) was read as Phagocyt inh -11.0 and MRP1 act -0.7.
Cc1cccc(CC2S/C(=N/c3ccccn3)NC2=O)c1 (centres undefined) was read as MRP reversal -11.1 and MRP1 act 10.2*.
CCNC(=O)n1nccc1C(C)Oc1cccc(C(F)(F)F)c1 (centres undefined) was read as MRP1 act -1.6.
For Cc1cc(C)cc(NC(=O)C(OC(=O)c2sccc2C)c2ccccc2)c1 (centres undefined) the results were Phagocyt inh -5.9 and MRP1 act 1.4.
For N#C/C(=N\Nc1ccccc1F)C(=N)N1CCCCC1 the results were MRP reversal 11.3 and MRP1 act 8.2*.
